Measured values from the supplement of paper PMC11172423.
Unmarked numbers belong to inactive results.

Columns and labels:
[1] = system: Falciformispora senegalensis CBS197.79; assay: growth relative to untreated control; higher = less inhibition, active = 20 or less
Procedure, shortened: (§1)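 For each test, a hyphal fragment suspension of M. mycetomatis MM55 or F. senegalensis CBS197.79 was prepared in colourless RPMI 1640 with L-glutamine and MOPS at 68–72% transmission at 660 nm. Exposure to compound at 100 or 25 µM ran for 7 days at 37 °C in 96-well plates, followed by viability reading with MTS (2 h, 490 nm) or resazurin (600 nm). Growth corresponds to metabolic activity relative to the untreated growth control after correction of both with a blank of medium and dye.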

[2] = system: Madurella mycetomatis MM55; assay: as above
Procedure, shortened: as §1

Structure (SMILES)	growth ([1]; 25 µM) [%]	growth ([1]; 100 µM) [%]	growth ([2]; 25 µM)	growth ([2]; 100 µM)
C/C=C(\C)C(=O)O[C@H]1C[C@@H](OC(C)=O)[C@@]2(C(=O)OC)CO[C@H]3[C@@H](O)[C@@](C)([C@]45O[C@@]4(C)[C@H]4C[C@@H]5O[C@@H]5OC=C[C@@]54O)[C@H]4[C@]1(CO[C@]4(O)C(=O)OC)[C@@H]32	89.6	96.1	–	–
CN1CCN(C(=O)O[C@H]2c3nccnc3C(=O)N2c2ccc(Cl)cn2)CC1	106	102	–	–
COC(=O)N(C(=O)N1CO[C@@]2(C(=O)OC)Cc3cc(Cl)ccc3C2=N1)c1ccc(OC(F)(F)F)cc1	100	96.3	–	–
Cc1nc(N(C)C)nc(OC(=O)N(C)C)c1C	86.3	87.9	–	–
CN/C(=N\[N+](=O)[O-])NCc1cnc(Cl)s1	90.6	85.7	–	–
CC(C)=CC1C(C(=O)OCN2C(=O)C3=C(CCCC3)C2=O)C1(C)C (stereo unspecified)	93.7	100	–	–
CN1C2CCC1CC(C#N)C2 (stereo unspecified)	92.1	85.8	–	–
CNC(=O)c1cc(Cl)cc(C)c1NC(=O)c1cc(Br)nn1-c1ncccc1Cl	93.3	94.4	81.9%	57%
CCN(Cc1ccc(Cl)nc1)/C(=C/[N+](=O)[O-])NC	95.3	89.6	–	–
CCOc1ccc(C(C)(C)COCc2cccc(Oc3ccccc3)c2)cc1	79.4	39.3	97%	116%
Cc1cc(C2=NOC(c3cc(Cl)cc(Cl)c3)(C(F)(F)F)C2)ccc1C(=O)NCC(=O)NCC(F)(F)F (stereo unspecified)	92.4	103	–	–
CNC(=O)Oc1cccc2c1OC(C)(C)O2	86.8	96	–	–
COP(=S)(OC)Oc1ccc(Sc2ccc(OP(=S)(OC)OC)cc2)cc1	93.4	92.8	–	–
CC[C@@H](C(=O)[C@@H](C)[C@@H](O)[C@H](C)[C@@H]1O[C@@H]([C@@H](CC)C(=O)O)CC[C@@H]1C)[C@H]1O[C@]2(C=C[C@@H](O)[C@]3(CC[C@@](C)([C@H]4CC[C@](O)(CC)[C@H](C)O4)O3)O2)[C@H](C)C[C@@H]1C	102	102	–	–
CN/C(=N/CC1CCOC1)N[N+](=O)[O-] (stereo unspecified)	91.8	92.9	–	–
Cc1c(COC(=O)[C@@H]2[C@H](C=C(Cl)C(F)(F)F)C2(C)C)cccc1-c1ccccc1	87.1	95.2	–	–
CC1(C)C(C=C(Cl)Cl)C1C(=O)OC(C#N)c1ccc(F)c(Oc2ccccc2)c1 (stereo unspecified)	94	73.5	115%	146%
C[C@@H]1C[C@@H]([C@H](O)CC2CC(=O)NC(=O)C2)C(=O)[C@@H](C)C1	101	101	–	–
CC(C)Nc1cc2c(cn1)nc(Nc1cc(Cl)cc(C(F)(F)F)c1)n2C1CCNC1 (stereo unspecified)	66.7	28.6	7.15% (active)	6.36% (active)
CC(c1ccc(C(F)(F)F)nc1)S(C)(=O)=NC#N (stereo unspecified)	91.2	90.7	71.6%	173%
CC[C@H](C)[C@H]1O[C@]2(C=C[C@@H]1C)C[C@@H]1C[C@@H](C/C=C(\C)[C@@H](O[C@H]3C[C@H](OC)[C@@H](O[C@H]4C[C@H](OC)[C@@H](O)[C@H](C)O4)[C@H](C)O3)[C@@H](C)/C=C/C=C3\CO[C@@H]4[C@H](O)C(C)=C[C@@H](C(=O)O1)[C@]34O)O2.CO[C@H]1C[C@H](O[C@H]2[C@H](C)O[C@@H](O[C@@H]3/C(C)=C/C[C@@H]4C[C@@H](C[C@]5(C=C[C@H](C)[C@@H](C(C)C)O5)O4)OC(=O)[C@@H]4C=C(C)[C@@H](O)[C@H]5OC/C(=C\C=C\[C@@H]3C)[C@]54O)C[C@@H]2OC)O[C@@H](C)[C@@H]1O	92.5	90	75.2%	55.6%
O=C(NC(=O)c1c(F)cccc1F)Nc1ccc(Cl)c(Oc2ncc(C(F)(F)F)cc2Cl)c1	93	84	–	–
